Drawing on PubChem BioAssay (EPA / NIEHS), this text covers AC50 and outcome for three molecules.

Inconclusive results are not listed. Active and inactive are the calls of the source. How the source made its calls, unless noted: active means hit-call score of the fitted dose curve at least 0.9, where 1 is the maximum; inactive means score below 0.9.

The term AC50 denotes the concentration giving half of the maximal activity seen.

Read-out in assay [1]: Interleukin-1 alpha (IL1a), IL1A (gene 3552)
The assay can be described thus: BSK_LPS_IL1a: BioMAP Diversity Plus: LPS Assay for Interleukin-1 alpha (IL1a) Biomarker Activity (AID 2283080). To be noted: primary human HUVEC with PBMC; actives raise or lower the signal. The gist of the method: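 HUVEC/PBMC co-culture, LPS system; 24 h after dosing; IL-1a by ELISA; gain or loss of signal fitted bidirectionally vs DMSO baseline.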

Read-out in assay [2]: Monocyte Chemoattractant Protein-1 (MCP1), CCL2 (gene 6347)
The assay can be described thus: BSK_LPS_MCP1: BioMAP Diversity Plus: LPS Assay for Monocyte Chemoattractant Protein-1 (MCP1) Biomarker Activity (AID 2283081).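 On AC50: secreted MCP-1 protein quantified by ELISA in culture supernatant.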 Conditions: primary human HUVEC with PBMC; actives raise or lower the signal. A digest of the protocol: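 ELISA read-out of MCP-1 after 24 h chemical dosing of a human umbilical vein endothelial cell/peripheral blood mononuclear cell co-culture stimulated with LPS. Gain or loss of signal fitted relative to DMSO controls.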

Assay [3] can be described thus: BSK_LPS_PGE2: BioMAP Diversity Plus: LPS Assay for Prostaglandin E2 (PGE2) Biomarker Activity (AID 2283082).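 On AC50: secreted prostaglandin E2 measured by ELISA in LPS-stimulated co-culture.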 To be noted: primary human HUVEC with PBMC; actives raise or lower the signal. The gist of the method: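 LPS-activated HUVEC/PBMC co-culture; cmpd dosed, 24 h; PGE2 by ELISA; bidirectional fit vs DMSO; SRB (0.1%, TCA-fixed, 560 nm) in parallel plates for overt cytotox.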

Read-out in assay [4]: Macrophage colony-stimulating factor (MCSF), CSF1 (gene 1435)
The assay can be described thus: BSK_LPS_MCSF: BioMAP Diversity Plus: LPS Assay for Macrophage colony-stimulating factor (MCSF) Biomarker Activity (AID 2283083). To be noted: primary human HUVEC with PBMC; actives raise or lower the signal. The gist of the method:
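HUVEC + PBMC co-culture (human primary), 24 h post-dose; M-CSF by ELISA; gain/loss of signal fitted bidirectionally vs DMSO baseline.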

Read-out in assay [5]: Tissue Factor, F3 (gene 2152)
In words: BSK_LPS_TissueFactor: BioMAP Diversity Plus: LPS Assay for Tissue Factor Biomarker Activity (AID 2283084). Conditions: primary human HUVEC with PBMC; actives raise or lower the signal. The gist of the method: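 HUVEC/PBMC co-culture, LPS-activated; CD142 ELISA read 24 h post-dose; bidirectional curve fit vs DMSO negative control.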

Read-out in assay [6]: Tumor necrosis factor (Homo sapiens) (UniProt P01375)
In words: BSK_LPS_TNFa: BioMAP Diversity Plus: LPS Assay for Tumour Necrosis Factor alpha (TNFa) Biomarker Activity (AID 2283085). Conditions: primary human HUVEC with PBMC; actives raise or lower the signal. A digest of the protocol: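 Read-out is ELISA of TNFa in primary human endothelial cell–PBMC co-cultures at 24 h after compound. Activity in either direction was fitted against DMSO.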

Read-out in assay [7]: Vascular cell adhesion molecule 1 (VCAM1), VCAM1 (gene 7412)
The assay can be described thus: BSK_LPS_VCAM1: BioMAP Diversity Plus: LPS Assay for Vascular cell adhesion molecule 1 (VCAM1) Biomarker Activity (AID 2283086). Conditions: primary human HUVEC with PBMC; actives raise or lower the signal. The gist of the method: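 HUVEC + PBMC co-culture, LPS system; compound 24 h; VCAM-1 by ELISA; bidirectional fit vs DMSO control; parallel SRB (0.1%, TCA-fixed, 560 nm) for cytotoxicity.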

Read-out in the next assay: CD38, CD38 (gene 952)
The assay can be described thus: BSK_SAg_CD38: BioMAP Diversity Plus: SAg Assay for CD38 Biomarker Activity (AID 2283087). To be noted: primary human HUVEC with PBMC; actives raise or lower the signal. A digest of the protocol:
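Human HUVEC plus PBMC co-culture stimulated with superantigen; CD38 measured by ELISA 24 h after chemical dosing. Fluorescence read-out, bidirectional fit against DMSO; cytotoxicity tracked in parallel by SRB and Alamar Blue.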

Read-out in another assay: CD40, CD40 (gene 958)
The assay can be described thus: BSK_SAg_CD40: BioMAP Diversity Plus: SAg Assay for CD40 Biomarker Activity (AID 2283088). To be noted: primary human HUVEC with PBMC; actives raise or lower the signal. The gist of the method:
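HUVEC/PBMC co-culture, 24 h post-dose; CD40 by ELISA, fluorescence intensity; bidirectional fit vs DMSO negative control.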

Read-out in a further assay: CD69, CD69 (gene 969)
The assay can be described thus: BSK_SAg_CD69: BioMAP Diversity Plus: SAg Assay for CD69 Biomarker Activity (AID 2283089).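 On AC50: cell surface CD69 protein quantified by ELISA with fluorescence detection.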 Conditions: primary human HUVEC with PBMC; actives raise or lower the signal. The gist of the method: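 Values derive from bidirectional fitting relative to DMSO vehicle. Cells: umbilical vein endothelium plus peripheral blood mononuclear cells, treated 24 h before fluorescent ELISA for CD69.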

Read-out in assay [8]: Monocyte Chemoattractant Protein-1 (MCP1), CCL2 (gene 6347)
In words: BSK_SAg_MCP1: BioMAP Diversity Plus: SAg Assay for Monocyte Chemoattractant Protein-1 (MCP1) Biomarker Activity (AID 2283090). Conditions: primary human HUVEC with PBMC; actives raise or lower the signal. A digest of the protocol: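 MCP-1 levels in the endothelial–PBMC SAg co-culture were quantified by ELISA at 24 h post-dosing; both increases and decreases versus DMSO scored. Cytotoxicity monitored by SRB total protein in parallel cultures.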

Read-out in assay [9]: E-selectin (Homo sapiens) (UniProt P16581)
The assay can be described thus: BSK_SAg_Eselectin: BioMAP Diversity Plus: SAg Assay for Eselectin Biomarker Activity (AID 2283091). To be noted: primary human HUVEC with PBMC; actives raise or lower the signal. The gist of the method: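 E-selectin ELISA readout at 24 h post-dosing in human umbilical vein endothelial cell/PBMC co-culture; gain or loss of signal fitted relative to DMSO baseline.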

Read-out in assay [10]: Monokine induced gamma interferon (MIG), CXCL9 (gene 4283)
The assay can be described thus: BSK_SAg_MIG: BioMAP Diversity Plus: SAg Assay for Monokine induced gamma interferon (MIG) Biomarker Activity (AID 2283092). To be noted: primary human HUVEC with PBMC; actives raise or lower the signal. A digest of the protocol: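 Values reflect bidirectional fitting of ELISA-measured MIG against DMSO vehicle, taken 24 h after dosing of a co-culture of human umbilical vein endothelial cells and peripheral blood mononuclear cells.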

Assay [11] is described as follows: BSK_SAg_PBMCCytotoxicity: PBMC Cytotoxicity Assessment in the BioMAP Diversity Plus: SAg Assay (AID 2283093).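 Further: PBMC viability measured as Alamar Blue reduction fluorescence at 546/580 nm; fitted both ways against DMSO so a hit may be loss or gain of signal.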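 On AC50: PBMC superantigen activated with SEB plus TSST-1 one hour after compound addition.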 Conditions: primary human HUVEC with PBMC. A digest of the protocol:
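Human umbilical vein endothelial cells co-cultured with PBMC; PBMC (75,000/well) pre-treated with compound 1 h, then activated with SEB and TSST-1 (20 ng/mL final each) for 90 h. Alamar Blue added 6 h, fluorescence 546/580 nm; bidirectional fit versus DMSO.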

Read-out in assay [12]: Interleukin-8 (IL8), CXCL8 (gene 3576)
In words: BSK_SAg_IL8: BioMAP Diversity Plus: SAg Assay for Interleukin-8 (IL8) Biomarker Activity (AID 2283094). Conditions: primary human HUVEC with PBMC; actives raise or lower the signal. The gist of the method: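 ELISA read-out of IL-8 in a primary human vascular co-culture (umbilical vein endothelium plus PBMC), taken 24 h after compound addition. Values derive from bidirectional fits against DMSO negative controls.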

A short description of assay [13]: BSK_SAg_Proliferation: Cell Proliferation Assessment in the BioMAP Diversity Plus: SAg Assay (AID 2283095).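 Further: relative cell number as total protein by SRB absorbance in sub-confluent culture.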 To be noted: primary human HUVEC with PBMC. A digest of the protocol:
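Cells (endothelium plus PBMC, human primary) were dosed with chemical, cultured 96 h, fixed in 10% TCA and stained with 0.1% SRB. Absorbance at 560 nm gave relative protein, fitted bidirectionally relative to DMSO.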

A short description of assay [14]: BSK_SAg_SRB: Viability Assessment in the BioMAP Diversity Plus: SAg Assay (AID 2283096).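 Further: cells read one day after compound addition; hits may be either gain or loss of signal compared with DMSO.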 Conditions: primary human HUVEC with PBMC. A digest of the protocol:
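Endothelial/PBMC primary human co-culture; compound 24 h; fix 10% TCA, stain 0.1% SRB, A560; protein content as cytotoxicity proxy; bidirectional curve fit, DMSO = baseline.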

Assay [15] concerns the target human CYP19A1, CYP19A1 (gene 1588) (UniProt P11511). In words: NVS_ADME_hCYP19A1: NovaScreen (NVS) CYP450-related Enzyme Activity (ADME) Assay for human CYP19A1 (AID 2283098; active means hit-call score of the fitted dose curve at least 0.9, where 1 is the maximum;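 on AC50: potency for inhibitors seen as loss of fluorescent enzyme signal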). A digest of the protocol:
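Cell-free enzyme assay with recombinant protein and a specific fluorogenic substrate, read by fluorescence intensity 0.5 h after dosing. Primary screen ran in duplicate at 10 uM; actives were retested in concentration series. Loss of signal versus acetonitrile baseline.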

The target of assay [16] is human CYP1A1, CYP1A1 (gene 1543) (UniProt P04798). The assay can be described thus: NVS_ADME_hCYP1A1: NovaScreen (NVS) CYP450-related Enzyme Activity (ADME) Assay for human CYP1A1 (AID 2283100; active means hit-call score of the fitted dose curve at least 0.9, where 1 is the maximum). The gist of the method: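 Read-out: fluorescence intensity from enzymatic turnover of substrate by recombinant CYP1A1, loss of signal indicating inhibition. Incubation 1 h post-dose. Primary single-point 10 uM in duplicate; actives rerun singly with top concentration 20 uM.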

Assay [17] deals with human CYP2A6, CYP2A6 (gene 1548) (UniProt P11509). In words: NVS_ADME_hCYP2A6: NovaScreen (NVS) CYP450-related Enzyme Activity (ADME) Assay for human CYP2A6 (AID 2283099; active means hit-call score of the fitted dose curve at least 0.9, where 1 is the maximum). The gist of the method:
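Insect-cell-expressed human CYP2A6 enzyme activity measured by fluorescence intensity 0.5 hour post-dosing. Compounds screened at 10 uM in duplicate, then hits tested singly in concentration series (max 20 uM); acetonitrile baseline.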

Sequence of E-selectin (Homo sapiens) (P16581 whole entry, looked up): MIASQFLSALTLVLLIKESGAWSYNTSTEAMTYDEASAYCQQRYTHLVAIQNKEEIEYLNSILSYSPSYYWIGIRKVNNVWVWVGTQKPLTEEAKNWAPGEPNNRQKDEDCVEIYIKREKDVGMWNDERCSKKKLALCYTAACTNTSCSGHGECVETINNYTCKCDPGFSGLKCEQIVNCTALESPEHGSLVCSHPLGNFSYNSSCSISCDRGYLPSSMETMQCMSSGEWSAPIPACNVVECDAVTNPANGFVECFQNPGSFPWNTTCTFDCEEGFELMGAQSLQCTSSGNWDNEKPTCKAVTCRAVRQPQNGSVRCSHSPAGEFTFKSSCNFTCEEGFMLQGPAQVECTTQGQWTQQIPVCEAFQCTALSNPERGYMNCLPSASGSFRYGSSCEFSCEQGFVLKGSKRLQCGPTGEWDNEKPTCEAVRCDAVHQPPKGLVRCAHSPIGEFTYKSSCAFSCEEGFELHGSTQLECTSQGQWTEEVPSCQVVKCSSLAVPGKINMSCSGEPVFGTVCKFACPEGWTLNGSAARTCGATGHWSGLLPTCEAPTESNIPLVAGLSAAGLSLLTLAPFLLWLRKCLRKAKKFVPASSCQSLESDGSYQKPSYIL
Sequence of Tumor necrosis factor (Homo sapiens) (P01375 whole entry, looked up): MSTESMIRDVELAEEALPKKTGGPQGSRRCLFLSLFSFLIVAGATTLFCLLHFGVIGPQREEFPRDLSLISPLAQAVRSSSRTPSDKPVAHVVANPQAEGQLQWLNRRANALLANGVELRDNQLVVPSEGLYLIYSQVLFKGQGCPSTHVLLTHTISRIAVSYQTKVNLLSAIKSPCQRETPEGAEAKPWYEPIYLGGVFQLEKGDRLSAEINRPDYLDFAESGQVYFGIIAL
Sequence of human CYP19A1, CYP19A1 (gene 1588) (P11511 whole entry, looked up): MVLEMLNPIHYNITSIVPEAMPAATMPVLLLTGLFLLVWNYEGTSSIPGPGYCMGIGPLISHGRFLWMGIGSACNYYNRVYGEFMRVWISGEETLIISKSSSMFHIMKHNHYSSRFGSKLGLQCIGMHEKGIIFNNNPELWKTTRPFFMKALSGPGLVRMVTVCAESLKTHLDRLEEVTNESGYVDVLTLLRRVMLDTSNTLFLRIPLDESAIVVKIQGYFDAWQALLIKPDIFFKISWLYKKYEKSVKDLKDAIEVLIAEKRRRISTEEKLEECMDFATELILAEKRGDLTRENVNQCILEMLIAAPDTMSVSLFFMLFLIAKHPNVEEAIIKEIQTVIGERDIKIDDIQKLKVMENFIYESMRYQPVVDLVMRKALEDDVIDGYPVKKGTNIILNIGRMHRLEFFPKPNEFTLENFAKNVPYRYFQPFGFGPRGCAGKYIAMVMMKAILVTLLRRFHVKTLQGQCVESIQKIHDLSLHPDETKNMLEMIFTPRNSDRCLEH
Sequence of human CYP1A1, CYP1A1 (gene 1543) (P04798 whole entry, looked up): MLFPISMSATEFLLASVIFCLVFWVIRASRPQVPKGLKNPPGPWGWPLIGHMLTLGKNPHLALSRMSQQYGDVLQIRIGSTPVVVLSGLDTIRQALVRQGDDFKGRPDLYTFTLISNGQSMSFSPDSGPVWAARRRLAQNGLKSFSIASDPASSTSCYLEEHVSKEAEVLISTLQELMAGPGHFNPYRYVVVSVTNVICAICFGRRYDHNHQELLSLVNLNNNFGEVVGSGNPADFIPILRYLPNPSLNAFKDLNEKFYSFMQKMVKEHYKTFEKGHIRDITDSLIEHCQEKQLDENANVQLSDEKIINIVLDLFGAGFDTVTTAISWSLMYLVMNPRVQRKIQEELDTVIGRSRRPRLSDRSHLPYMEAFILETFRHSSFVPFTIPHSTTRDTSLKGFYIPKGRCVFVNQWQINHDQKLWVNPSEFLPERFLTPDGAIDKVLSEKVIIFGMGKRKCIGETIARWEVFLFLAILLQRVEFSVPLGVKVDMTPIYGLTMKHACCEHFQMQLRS
Sequence of human CYP2A6, CYP2A6 (gene 1548) (P11509 whole entry, looked up): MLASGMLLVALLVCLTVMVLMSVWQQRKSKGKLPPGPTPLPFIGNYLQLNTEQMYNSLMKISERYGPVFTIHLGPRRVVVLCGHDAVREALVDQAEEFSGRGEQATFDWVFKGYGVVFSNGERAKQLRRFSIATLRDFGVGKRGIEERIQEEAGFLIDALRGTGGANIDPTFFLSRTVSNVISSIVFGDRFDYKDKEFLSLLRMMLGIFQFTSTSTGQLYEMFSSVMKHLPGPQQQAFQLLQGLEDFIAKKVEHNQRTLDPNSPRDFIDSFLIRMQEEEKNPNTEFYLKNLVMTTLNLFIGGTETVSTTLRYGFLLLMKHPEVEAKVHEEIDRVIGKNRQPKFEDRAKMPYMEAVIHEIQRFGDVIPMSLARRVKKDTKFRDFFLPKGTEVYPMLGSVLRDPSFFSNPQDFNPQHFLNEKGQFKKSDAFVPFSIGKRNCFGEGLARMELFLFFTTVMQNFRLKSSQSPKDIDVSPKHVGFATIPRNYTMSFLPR

In the case of `O=S1OCC2C(CO1)C1(Cl)C(Cl)=C(Cl)C2(Cl)C1(Cl)Cl` (stereo not given), the AC50 in assay [1] is 16.3 µM (active); in assay [2], 34.9 µM (active); in [4] it was 30.2 µM (active); in [5], 31.2 µM (active); in assay [6], 32.2 µM (active); in [7], 18.3 µM (active). The AC50 in the assay with CD38, CD38 (gene 952) is 28.3 µM (active); in the assay with CD40, CD40 (gene 958), 16.3 µM (active); with CD69, CD69 (gene 969) it was 26.9 µM (active); in assay [8] it was 35.5 µM (active); in assay [9] it was 36.7 µM (active); in assay [10], 34.4 µM (active). Also, the AC50 in assay [11] was 16.1 µM (active); in [12] it was 36.6 µM (active); in assay [13], 14.2 µM (active); in assay [14] it was 29 µM (active). In addition, the result in assay [3] and in assay [15] was inactive.

For the molecule `CCCN(CCOc1c(Cl)cc(Cl)cc1Cl)C(=O)n1ccnc1`, the outcome in [1], in [2], in assay [5], in [7] and in assay [14] was inactive. The concentration at half-maximal activity (AC50) in [3] was 420 nM (active); in [4], 20 µM (active); in assay [6], 0.875 µM (active); with CD38, CD38 (gene 952), 30.7 µM (active); in the assay with CD40, CD40 (gene 958) it was 27.8 µM (active); with CD69, CD69 (gene 969), 14.9 µM (active). Also, the AC50 in [8] is 29.6 µM (active); in assay [9], 20.6 µM (active); in [10] it was 32.5 µM (active); in assay [11], 20 µM (active); in [12] it was 15.5 µM (active); in [13] it was 30.4 µM (active). For the same molecule, the results for the AC50 in [15] and in assay [16] were 784 nM (active) and 453 nM (active), respectively.

`O=C(Nc1ccccc1)Nc1cnns1`: the result in assay [1], in [2], in [3], in assay [4], in [5] and in assay [7] was inactive. Also, the outcome with CD38, CD38 (gene 952) is “inactive”; in the assay with CD40, CD40 (gene 958) it was “inactive”; in the assay with CD69, CD69 (gene 969) it was “inactive”; in [8] it was “inactive”; in assay [9], “inactive”; in [10] it was “inactive”. The result in [11], in assay [12], in [13] and in [14] was inactive. Also, the AC50 in [6] is 18.4 µM (active); in assay [17], 5.8 µM (active).
